The list is not random: actives were taken first. Their share in the collection is about 2.2%.
BaF3 parental – parental Ba/F3 cell viability inhibition, counter-screen for JAK2V617F inhibitor project, murine pro-B, CellTiter-Glo luminescence | AID 1486, 2009 | CellTiter-Glo ATP luminescence | inhibition, % at 5.6 µM | 1.1% of 220,000 active;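 active = inhibition above a per-campaign cutoff, the mean inhibition of all tested compounds plus 3 SD, cut at about 27% in these data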
Ba/F3 V617F tox – reduced viability of JAK2V617F-dependent Ba/F3 cells, primary screen, JAK2V617F inhibitor project, cell-based, Ba/F3 EpoR-JAK2V617F, luminescence; ATP luminescence; inhibition, % at 5.6 µM; 1.1% of 220,000 active;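 active = inhibition above the campaign mean plus 3 SD over all tested compounds, cut at about 24% in these data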;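 also: cytokine-independent growth of Ba/F3 cells driven by EpoR plus mutant JAK2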
KLF5 inh – KLF5 expression inhibitors, primary screen, DLD-1 cells, luminescence; 0.23% of 290,000 active; DLD-1 KLF5 promoter-luciferase reporter; inhibition, % at 5 µM;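 active = inhibition above a per-plate limit of that plate's mean compound inhibition plus 3 SD, cut at about 60% in these data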;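 also: higher means less KLF5 promoter-driven luciferase light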
IEC-6 cytotox – cytotoxicity in IEC-6 intestinal epithelial cells, primary screen, cytotoxicity control for KLF5 inhibitor project, cell-based, luminescence; IEC-6 cytotoxicity, luminescence viability; inhibition, % at 5 µM; 0.78% of 290,000 active; AID 1825, 2009; in the data active = inhibition above about 22%
aSyn UTR inh – MLPCN primary screen, SNCA 5' untranslated region; alpha-synuclein 5'UTR reporter, inhibitor activity; inhibition, % (tested at 7.5 µM); 0.82% of 300,000 active; in the data active = inhibition above about 60%;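 also: H4 neuroglioblastoma cells stably carrying SNCA 5'UTR luciferase fusion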
APP 5UTR inh – inhibitors of APP translation via 5'UTR reporter, primary screen, APP 5'UTR luciferase, SH-SY5Y cells; SH-SY5Y APP 5'UTR-luciferase reporter, luminescence; inhibition, % at 2 µM; 0.82% of 190,000 active;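 active = inhibition above a set limit, derived from the sample mean plus 3 SD, cut at about 45% in these data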
Large screens that a line does not name were inactive.

C=CCc1cc(C)ccc1OCCOCCn1ccnc1	none
COc1ccccc1Nc1nc(NCC(C)C)nc(N)c1[N+](=O)[O-]	aSyn UTR inh 77 (no result: APP 5UTR inh)
Cc1cccc(OCC(=O)Nc2cc(NC(=O)COc3cccc(C)c3C)cc(C(=O)O)c2)c1C	none (no result: BaF3 parental, Ba/F3 V617F tox, APP 5UTR inh)
N=c1ccn(Cc2ccc(Cl)c(Cl)c2)cc1	BaF3 parental 75.5, Ba/F3 V617F tox 89.0
Cc1ccc2nc(NNC(=O)c3ccc(S(=O)(=O)N4CCc5ccccc5C4)cc3)sc2c1	aSyn UTR inh 96, APP 5UTR inh 58
Cc1cc(C(=O)NN=C2C3CC4CC(C3)CC2C4)c2ccccc2n1	APP 5UTR inh 76.2
NS(=O)(=O)c1ccc(CCNC(=O)C2CCN(S(=O)(=O)c3ccc(Br)s3)CC2)cc1	none
Clc1cccc(CN2CCN(Cc3ccco3)CC2)c1	none (no result: BaF3 parental, Ba/F3 V617F tox, APP 5UTR inh)
COc1ccc(OC)c(C2C(C(C)=O)=C(C)Nc3ncnn32)c1 (configuration not stated)	none (no result: BaF3 parental, Ba/F3 V617F tox, APP 5UTR inh)
Nc1nc(Nc2ccccc2F)sc1C(=O)c1ccccc1	none (no result: BaF3 parental, Ba/F3 V617F tox, APP 5UTR inh)
O=C(Nc1nc(-c2ccncc2)cs1)c1ccco1	none
COCC(=O)N1CCCC(CNS(=O)(=O)c2ccc(OC)cc2)C1 (configuration not stated)	none
COc1ccccc1OCC(=O)NN=C(Cc1ccccc1)Cc1ccccc1	none
CCNC(=O)C1CC(=O)N(CCCc2ccccc2)C(=Nc2ccccc2)S1 (configuration not stated)	none (no result: APP 5UTR inh)
Cc1ccc(CNC(=O)CN(C)S(=O)(=O)c2ccc(F)cc2)cc1	none (no result: BaF3 parental, Ba/F3 V617F tox, KLF5 inh, IEC-6 cytotox, APP 5UTR inh)
CC(C)n1cnnc1SCC(=O)Nc1cccc(S(=O)(=O)N(C)c2ccccc2)c1	none (no result: APP 5UTR inh)
O=C(Nc1ccc2ccccc2c1)c1onc2c1CCCC2	none
CCCCCN(C(=O)NC(=O)NC(C)CC)S(C)(=O)=O (configuration not stated)	BaF3 parental 89.0
CSc1ccccc1NC(=O)CO/N=C(\C)c1cc2ccccc2o1	IEC-6 cytotox 36.5
CC(=O)c1ccc(OCc2cc(C(=O)NCCn3nc(C)cc3C)no2)cc1	none (no result: BaF3 parental, Ba/F3 V617F tox, APP 5UTR inh)
O=C1CC2C(=O)NCCN2C(=NC(=O)c2ccccc2)N1 (configuration not stated)	none
COc1ccccc1C(=O)NC(CCSC)C(=O)NCCCn1nc(C)cc1C (configuration not stated)	none (no result: BaF3 parental, Ba/F3 V617F tox, KLF5 inh, IEC-6 cytotox, APP 5UTR inh)
C=CCN(c1ccccc1OC)S(=O)(=O)c1ccc(Cl)c(C(=O)Nc2ccc(N3CCOCC3)cc2)c1	aSyn UTR inh 89.2
CN=c1scc(-c2ccccc2F)n1/N=C(\C)c1cccnc1	BaF3 parental 38
Cc1cc(C)c2nc(NNC(=O)c3ccc(S(=O)(=O)N4CCCC(C)C4)cc3)sc2c1 (configuration not stated)	aSyn UTR inh 73
COc1ccc(N2CC(C(=O)N3CCC(c4nc5ccccc5[nH]4)CC3)CC2=O)cc1 (configuration not stated)	none (no result: BaF3 parental, Ba/F3 V617F tox, KLF5 inh, IEC-6 cytotox, APP 5UTR inh)
O=C(C1CCCO1)N1CCN(C(=S)Nc2ccc(F)c(Cl)c2)CC1 (configuration not stated)	BaF3 parental 27, Ba/F3 V617F tox 28
N#CC1=C(SCC(=O)c2ccccc2)NC2=C(C(=O)CCC2)C1c1ccco1 (configuration not stated)	BaF3 parental 36, Ba/F3 V617F tox 47, APP 5UTR inh 68
CCN1CCN(c2c(Cl)cccc2NC(=O)c2ccc([N+](=O)[O-])o2)CC1	aSyn UTR inh 79 (no result: BaF3 parental, Ba/F3 V617F tox, APP 5UTR inh)
O=C(Nc1cccc(S(=O)(=O)N2CCOCC2)c1)C1=NN(c2ccccc2)C(=O)CC1	none (no result: BaF3 parental, Ba/F3 V617F tox, APP 5UTR inh)
N#CC(C#N)=C(Nc1ccc(F)cc1)SCc1cccc(F)c1	BaF3 parental 67, Ba/F3 V617F tox 55, IEC-6 cytotox 34
O=S(=O)(c1ccc(Cl)cc1)c1snnc1-c1ccccc1	BaF3 parental 32.5, Ba/F3 V617F tox 43.8, aSyn UTR inh 116.1, APP 5UTR inh 95.6
C=C1/C(=C\C=C2/CCC[C@]3(C)[C@@H]([C@H](C)CCCC(C)(C)O)CC[C@@H]23)C[C@@H](O)C[C@@H]1O	Ba/F3 V617F tox 45 (no result: APP 5UTR inh)
C/C(N)=C(/C#N)C(=O)COC(=O)c1ccc(OCC2CCCO2)cc1 (configuration not stated)	none (no result: BaF3 parental, Ba/F3 V617F tox, APP 5UTR inh)
CCOC(=O)C1CCCN(S(=O)(=O)c2cc(Br)cc3c2N(C(=O)CC)CC3)C1 (configuration not stated)	none (no result: BaF3 parental, Ba/F3 V617F tox, APP 5UTR inh)
COc1ccccc1NC(=O)Cn1nnc(C(=O)Nc2ccccc2)c1N	BaF3 parental 94
O=C(CSc1ncnc2nc[nH]c12)Nc1nnc(SCc2ccc(Cl)c(Cl)c2)s1	BaF3 parental 28
O=C(O)CCC(=O)Nc1ccc(C(=O)OC2CCCCC2)cc1	none
COc1cc(C(=O)NC(=S)N(C)Cc2ccccc2)cc(OC)c1OC	none
CC1=CC(C)C2COC(c3ccc[n+](C)c3)C1C2C (configuration not stated)	BaF3 parental 40, Ba/F3 V617F tox 35
CCC(CO)[n+]1c(C)cc(/C=C2\Sc3ccccc3N2Cc2ccccc2)cc1C (configuration not stated)	BaF3 parental 61, Ba/F3 V617F tox 68 (no result: aSyn UTR inh)
Cc1ccc(S(=O)(=O)N(CC(=O)N2CCC(C)CC2)Cc2ccccc2F)cc1	none
Oc1ccc(/C=N/N=C(c2ccccc2)c2ccccc2)c(O)c1O	APP 5UTR inh 49 (no result: aSyn UTR inh)
CCC/C(O)=C1\C(=O)CC(C)(C)CC1=Nc1ccc(OC)cc1OC	APP 5UTR inh 86.4
CC(C)(C)c1ccc(/C=N/Nc2cccc(C(=O)O)c2)cc1	none
CC(=O)c1cc2c(cc1N(C(=O)Cn1nnc3ccccc31)C(C(=O)NCCC(C)C)c1cccnc1)OCO2 (configuration not stated)	none
COc1cc(Cl)ccc1S(=O)(=O)n1nc(C)cc1C	BaF3 parental 93
CC1=C(C#N)C(c2cccnc2)C2=C(N1)c1ccccc1C2=O (configuration not stated)	none
COc1ccc(CCNc2ncnc3c2oc2ccccc23)cc1OC	BaF3 parental 62.2, Ba/F3 V617F tox 51.3
CC(=O)CCN1C(=O)NC2(CCCc3ccccc32)C1=O (configuration not stated)	none (no result: BaF3 parental, Ba/F3 V617F tox, APP 5UTR inh)
Cc1ccc(NC(=S)N2CCC(N(C)CC3CCCO3)CC2)c(C)c1 (configuration not stated)	none (no result: APP 5UTR inh)
Nc1c(-c2ccccc2Cl)cnn1-c1cccc([N+](=O)[O-])c1	BaF3 parental 46
Cc1c(NC(=O)COC(=O)/C=C/c2ccc(Cl)cc2)c(=O)n(-c2ccccc2)n1C	none
CCCC(=O)N1CCN(c2ccc(NC(=O)c3ccc([N+](=O)[O-])o3)cc2Cl)CC1	BaF3 parental 82, Ba/F3 V617F tox 94, APP 5UTR inh 98
CC(C)CN(C(=O)COC(=O)CCCc1c[nH]c2ccccc12)c1c(N)n(Cc2ccccc2)c(=O)[nH]c1=O	none (no result: BaF3 parental, Ba/F3 V617F tox, APP 5UTR inh)
CC1CCN(CCCNS(=O)(=O)c2cc(Br)cc3c2N(C(=O)C2CC2)CC3)CC1	none (no result: BaF3 parental, Ba/F3 V617F tox, APP 5UTR inh)
CN(C)c1ccc2c(c1)OC(N)=C(C#N)C2c1cccc(F)c1 (configuration not stated)	aSyn UTR inh 68.0, APP 5UTR inh 95.1
CC(=O)CSc1ncnc2nc[nH]c12	BaF3 parental 33, Ba/F3 V617F tox 25
O=C(NCCCN1CCOCC1)c1ccccc1	BaF3 parental 40

High-throughput results from PubChem.
